Assay outcomes (PubChem BioAssay)
HT1080NT lethal – qHTS for induction of synthetic lethality in tumor cells producing 2HG: qHTS for the HT-1080-NT fibrosarcoma cell line; 360,000 compounds, 1.6% hits; AID 686970, 2013; HT-1080-NT fibrosarcoma viability, CellTiter-Glo ATP luminescence, 48 h; Potency, µM (titrated, usually from 46.1 µM), for the others: at the top dose activity, negative = less viability, hits mostly cytotoxic;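 note: NT is the 2HG producing partner of a matched IDH1 knockdown line; 0% = DMSO-treated cells and -100% = media-only wells without cells; nearly all actives have a fitted effect of over 55% in size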
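Read-out is CellTiter-Glo luminescence after 10 minutes at room temperature, following 48 hours' compound treatment of HT-1080-NT cells (750 cells/well, RPMI, 5% FBS, 37 degrees C).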
HT1080 IDH1KD tx – qHTS for induction of synthetic lethality in tumor cells producing 2HG: qHTS for the HT-1080-IDH1KD cell line | Potency, µM (doses to about 46.1 µM), without a hit: at the top dose activity, negative = toxicity, most hits filed as cytotoxic | AID 686971, 2013 | 360,000 compounds, 2% hits | HT-1080 IDH1 knockdown viability, ATP luminescence, 48 h;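 note: 0% = DMSO wells and -100% = cell-free medium wells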
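Cytotoxicity counter-line: IDH1KD HT-1080, 48 h, CellTiter-Glo. Curves classed by r2, magnitude and activity.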
DT40 TDP1 CPT – qHTS for Inhibitors of human tyrosyl-DNA phosphodiesterase 1 (TDP1): qHTS in cells in presence of CPT | 420,000 compounds, 12% hits | chicken DT40 Tdp1-/-;hTDP1 cells + 20 nM CPT, ATP luminescence, 48 h | Potency, µM (titrated, usually from 46.2 µM), inactives show top-dose activity change, negative = growth inhibition, most hits filed as inhibitors; note: % is set by controls: 0 for no effect and ±100 for the full control effect; nearly all actives have a fitted effect of over 55% in size
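Chicken DT40 Tdp1-/- cells stably complemented with human TDP1 were seeded at 400 cells/well in medium containing 20 nM camptothecin, exposed to pin-transferred compounds, and grown at 37 °C for at least 48 hr. Viability was read as ATP luminescence.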
HepG2 viability – qHTS for Inhibitors of TGF-b: Cytotox Counterscreen; Potency, µM (series often up to 46.1 µM), inactives show at the highest dose activity change, negative = cytotoxicity, hits mostly cytotoxic; AID 588856, 2011; 410,000 compounds, 0.76% hits; HepG2 CAGA-GFP viability, ATP luminescence, 18 h
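HepG2 CAGA-GFP cells (1000/well, DMEM with 1% FBS) received compound, then TGF-beta at 500 pg/mL final, and were incubated 18 hours at 37 degrees C. Viability was read by CellTiter-Glo luminescence. Media-only wells were set as complete cell-killing and DMSO as no toxicity.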
TGFb SMAD3 inh – qHTS for Inhibitors of TGF-b. HepG2 CAGA-GFP TGF-b/SMAD3 reporter, GFP fluorescence, 18 h; TGF-beta stimulated, 500 pg/mL final. Potency, µM (series often up to 46.1 µM), for inactives: at the top dose activity, negative = inhibition, hits mostly inhibitors. 410,000 compounds, 1.2% hits. AID 588855, 2011; note: % is set by controls: 0 for no effect and ±100 for the full control effect; nearly all actives have a fitted effect of over 65% in size
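HEPG2 CAGA-GFP reporter cells (1000/well, DMEM with 1% FBS) received compounds, then recombinant TGF-beta at 500 pg/mL final for 18 hours at 37 degrees C. Per-cell GFP summed per well was normalised to unstimulated and stimulated DMSO controls before curve fitting.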
TDP1 cell noCPT – qHTS for Inhibitors of human tyrosyl-DNA phosphodiesterase 1 (TDP1): qHTS in cells in absence of CPT; DT40 Tdp1-/- hTDP1 cells, no CPT, ATP luminescence, 48 h; Potency, µM (highest dose often 46.2 µM), for inactives: at the top dose activity change, negative = growth inhibition, actives largely listed as inhibitors; 420,000 compounds, 15% hits; AID 686978, 2013; note: % is set by controls: 0 for no effect and ±100 for the full control effect; nearly all actives have a fitted effect of over 55% in size
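Readout: luminescence from CellTiter-Glo after 30 min in the dark at RT. Cells: DT40 Tdp1-/- with stable hTDP1, 400/well. Exposure: compounds alone, ≥48 hr, 37 °C.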
Numbers without * were called inactive; u = inconclusive; x = no result given; ! = not confirmed by another sample; [ ] = another dose, or the depositor's remark. Shown are actives, neighbours in structure and some others; about 17% of the full set was active somewhere. Calls come from the whole dose curve; as a rule, active = well fitted curve in the direction sought with a large enough effect; inconclusive = small, poorly fitted or top-dose-only effect, or another doubt; inactive = no such curve, though single readings can be large; an effect the other way counts as inactive or inconclusive. Potency is the fitted concentration of half-maximal effect.

SMILES	HT1080NT lethal	HT1080 IDH1KD tx	DT40 TDP1 CPT	HepG2 viability	TGFb SMAD3 inh	TDP1 cell noCPT
COc1ccccc1Cc1c(-c2ccc(C#N)cc2)nc2ccc(C)cn12	u	u	u	x	x	18.4µM*
CCCCCCn1c(=O)n2n(c1=O)C[C@]1(OC(=O)NCC3CCCCC3)CN(S(=O)(=O)c3ccc(C)cc3)C[C@]1(O)C2	u	u	u	-51.7%	u	u
Cc1ccc(NC(=O)CCC(=O)NNC(=S)Nc2ccc(F)cc2F)cc1C	-22.3%	0.8%	3.3%	-14.4%	3.6%	22.4%
Cc1cc(NCc2ccccc2)nc(N2CCOCC2)n1	-0.9%	1.0%	-12.2%	-0.4%	-23.3%	-9.2%
CC(=O)Nc1ccc(-c2ccnc3c2CC(C)(C(=O)NCCC(F)(F)F)O3)cc1 (centres undefined)	-16.5%	-28.4%	u	0.4%	3.7%	u
COc1ccc(CCN(C)CCCN2CCc3cc(OC)c(OC)cc3CC2=O)cc1OC	x	x	1.1%	x	x	-19.7%
CCOC(=O)Cc1csc(NC(=O)CCS(=O)(=O)Cc2ccccc2)n1	u	10µM*	u	1.1%	-4.4%	-26.4%
COc1ccc(-c2[nH]c(-c3cccc(OC)c3)nc2SCC(=O)Nc2ccc3c(c2)OCO3)cc1	x	x	16.4µM*	-96.6%	0.0%	u
COc1ccc([C@@H]2Sc3ccccc3N(CCN(C)C)C(=O)[C@@H]2OC(C)=O)cc1	-9.3%	-11.0%	u	-5.5%	8.0%	26.6µM*!
CC(C(=O)O)n1cc(C#N)c(=O)[nH]c1=O (centres undefined)	20.1%	21.8%	-15.4%	-22.6%	4.9%	-8.4%
CC(C)(C)CC(C)(C)c1ccc(O)c(Cc2ccc(Cl)cc2Cl)c1	3.66µM*	18.4µM*	u	-40.8%	u	u
Cn1c(=O)n(C)c2cc(/C=N/NC(=S)NCc3ccccc3)ccc21	-20.1%	-28.9%	u	-4.0%	-2.6%	25.9µM*
CC(=O)c1ccc(S(=O)(=O)N2CCN(C(=O)CSc3ccc(C)c(C)c3)CC2)cc1	-14.5%	-8.3%	u	-8.5%	u	u
Cn1c(CC(=O)Nc2ccccc2)cc2ccccc21	-6.9%	-12.7%	7.31µM*	-19.3%	-18.9%	u
Cc1ccc2c(c1)C(=O)CCCCC(=O)N2	8.2%	-0.8%	-16.1%	-4.0%	12.2%	5.1%
C/C=C1\COC(C(=O)NCCN2CCOCC2)(C(F)(F)F)C=C1C=C1CCCCC1 (centres undefined)	x	x	x	-16.1%	u	x
CCOC(=O)Cc1csc(NC(=O)Nc2ccc(C)cc2)n1	7.31µM*	-10.1%	-25.9%	-7.4%	-7.7%	u
CCOC(=O)C1=C(C)NC2=C(C(=O)c3ccccc32)C1c1cccc2ccccc12 (centres undefined)	-13.6%	0.0%	u	-11.8%	u	11.6µM*
CCOC(=O)[C@H]1[C@H]2COc3ccc(OC)cc3[C@@H]2N2C(=O)CN(Cc3ccc(F)cc3)C(=O)[C@@]12C	-1.1%	-0.9%	u	-4.4%	-3.7%	u
O=C(CSc1nc2ccccc2o1)N/N=C/c1ccc(O)c(O)c1	-9.6%	-11.8%	18.4µM*	-30.0%	u	20.6µM*
COc1cccc(N2CCN(Cc3nc4scc(-c5ccccc5)c4c(=O)[nH]3)CC2)c1	13µM*	11.6µM*	5.17µM*	16.4%	-18.0%	5.17µM*
Cc1nc(-c2cccc(F)c2)sc1CCNC(=O)Cc1ccc(F)cc1	x	x	u	-22.9%	-28.3%	u
CCOC(=O)c1nnn(CC(=O)N2N=C(c3cccc4ccccc34)CC2c2ccccc2)c1C(=O)OCC (centres undefined)	-5.3%	-2.7%	u	-28.6%	-19.6%	20.6µM*
COc1ccc([C@@H]2[C@@H]3C(=O)N(C(C)(C)C)C(=O)[C@@H]3[C@]3(Cc4ccccc4)C(=O)N(c4ccc(Br)cc4)C(=O)N23)cc1	-4.3%	2.2%	23.1µM*	1.5%	-20.0%	23.1µM*
COC(=O)[C@]12CCCCC=C1N(Cc1cccc3ccccc13)C(=O)[C@H](CC(=O)NCC1CCCCC1)C2	14.8%	12.3%	u	x	x	18.4µM*
SMILES	HT1080NT lethal	HT1080 IDH1KD tx	DT40 TDP1 CPT	HepG2 viability	TGFb SMAD3 inh	TDP1 cell noCPT
COc1ccc(NC(=O)CSc2ncc(-c3ccc(F)cc3)n2Cc2ccco2)cc1	u	u	12.6µM*	-43.7%	u	15.8µM*
CCOC(=O)c1noc2ncnc(Nc3cc(Cl)c(OC)cc3OC)c12	x	x	-11.9%	-8.6%	-20.8%	9.9%
c1ccc(CNc2ncnc3c2ncn3Cc2ccccc2)cc1	x	x	u	-2.2%	-7.5%	u
O=C(Nc1nsc(-c2ccccc2)n1)c1ccc(F)cc1	-0.6%	7.8%	-4.6%	2.82µM*	-4.9%	3.9%
COc1ccc(CNC(=O)c2ccccc2NC(=O)C2=C(C)OCCS2)cc1	0.3%	-2.6%	u	-16.0%	1.8%	u
CC(=O)N1CCCC1c1nc2ccccc2n1Cc1c(F)cccc1Cl (centres undefined)	x	x	u	0.8%	-14.5%	u
O=C(Nc1ccccc1)c1c(F)cccc1F	1.2%	11.9%	-3.2%	-17.5%	13.3%	-11.3%
CNC(=S)N1CCN(CCNC2=CC(=O)CC(C)(C)C2)CC1	3.4%	19.6%	4.5%	6.6%	15.6%	13.7%
CCOC(=O)c1ccc(NC(=O)C2CCCN(S(=O)(=O)c3cnc[nH]3)C2)cc1 (centres undefined)	0.0%	-4.5%	0.8%	-16.8%	-5.8%	-5.0%
CN1CCOCCOc2ccccc2OCCOCC1	0.2%	8.4%	9.8%	4.3%	14.3%	2.3%
O=C(NCc1ccco1)C1CC(=O)N(c2ccc(O)cc2)C1 (centres undefined)	10.1%	11.5%	20.6µM*	4.2%	5.1%	25.9µM*
COc1cc(Cl)c(C)cc1Nc1ncccn1	-1.6%	-0.3%	8.1%	-14.6%	2.8%	-25.5%
